# Source: the OligoGym collection
# Legend:
# Assay in all cases: pooled miR-30 sensor sort-seq; sequence = guide strand
# Conditions in all cases: shRNA
# ZNRF2 = molecular target: ZNRF2
# ZNFX1 = molecular target: ZNFX1
# ZSCAN21 = molecular target: ZSCAN21
# Note: reference of the scale not given here.
sequence,measurement,setting,value
TTAAACACATTACAAGATGCAA,sensor-assay potency score (higher = more potent),ZNRF2,-0.454
TTTATTATGAGAGTTAGTCTGC,sensor-assay potency score (higher = more potent),ZNFX1,0.368
TGCATAGACAAGGCAGTCGTGC,sensor-assay potency score (higher = more potent),ZNRF2,-0.863
TTGAATAATAGCCAGTTCCCTT,sensor-assay potency score (higher = more potent),ZNFX1,-1.02
TTAACTAGACTGGATACACGTC,sensor-assay potency score (higher = more potent),ZSCAN21,-0.514
TAACACACAACCAAGATGGGGA,sensor-assay potency score (higher = more potent),ZNFX1,0.323
TTGTCAAGACAAGAAAACCTAT,sensor-assay potency score (higher = more potent),ZNRF2,-0.902
TACTTCAAACCATTCATCTATG,sensor-assay potency score (higher = more potent),ZNRF2,-0.758
TTTCTCTTCTAAGACATGCATC,sensor-assay potency score (higher = more potent),ZNFX1,-0.81
TAATTTGCCAAACAGACTCGTT,sensor-assay potency score (higher = more potent),ZNFX1,-0.716
TTGGTCTCTAGCTTCGTCGCTG,sensor-assay potency score (higher = more potent),ZNFX1,0.295
